Assay results published in PubChem BioAssay AID1159580 (chemical genetic matrix, 2015).
Several values for one entry are separate records, joined by “and”; a condition that tells them apart may be missing. Equal entries are not always repeated. The whole screen tested about 5,500 compounds, of which about 2,000 (36%) were called active. Not shown: some 18% with an inconclusive outcome. No stated cut-off is given here; in the data, active means normalized growth mostly below about 0.91 (no sharp cut-off); inconclusive means no clear call, values can overlap the other calls; inactive means mostly above about 0.92. The list shows a part of the results.

Assay: chemical genetic growth profiling, strain panel (AID 1159580);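 further: tested at 20 µM; growth read once vehicle control cultures reached saturation at 30 °C; 1 = growth at the plate median or of vehicle wells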
Settings: S. cerevisiae deletion strains, growth OD

Measured: normalized growth

CC(CCC(=O)O)[C@H]1CCC2C3CC[C@@H]4C[C@H](O)CC[C@]4(C)C3CC[C@@]21C (stereo not given in full)
0.762 (active) and 0.955 (inactive): locus YHR030C, strain SLT2, stronger effect = lower value
0.522 (active) and 0.953 (inactive): locus YJL095W, strain BCK1, stronger effect = lower value
active: locus YAL013W, strain DEP1, stronger effect = lower value 0.831 | locus YBR009C, strain hhf1, stronger effect = lower value 0.888 | locus YCL016C, strain dcc1, stronger effect = lower value 0.909 | locus YDL035C, strain GPR1, stronger effect = lower value 0.528 | locus YDL074C, strain BRE1, stronger effect = lower value 0.698 | locus YDL101C, strain DUN1, stronger effect = lower value 0.713 | locus YDL192W, strain arf1, stronger effect = lower value 0.856 | locus YDR137W, strain rgp1, stronger effect = lower value 0.452 | locus YDR162C, strain NBP2, stronger effect = lower value 0.208 | locus YDR392W, strain spt3, stronger effect = lower value 0.735 | locus YDR502C, strain sam2, stronger effect = lower value 0.878 | locus YEL061C, strain CIN8, stronger effect = lower value 0.912 | locus YER015W, strain faa2, stronger effect = lower value 0.907 | locus YER155C, strain BEM2, stronger effect = lower value 0.852 | locus YGL086W, strain mad1, stronger effect = lower value 0.923 | locus YGL173C, strain kem1, stronger effect = lower value 0.701 | locus YGL248W, strain PDE1, stronger effect = lower value 0.827 | locus YGR078C, strain PAC10, stronger effect = lower value 0.757 | locus YGR135W, strain pre9, stronger effect = lower value 0.84 | locus YGR229C, strain SMI1, stronger effect = lower value 0.356 | locus YHR094C, strain hxt1, stronger effect = lower value 1.08 [resistant] | locus YHR129C, strain ARP1, stronger effect = lower value 0.791 | locus YHR142W, strain chs7, stronger effect = lower value 0.873 | locus YIL066C, strain RNR3, stronger effect = lower value 0.79 | locus YJL095W, strain BCK1 (second series), stronger effect = lower value 0.893 | locus YJL166W, strain qcr8, stronger effect = lower value 0.83 | locus YJL168C, strain set2, stronger effect = lower value 1.14 [resistant] | locus YJL187C, strain SWE1 (second series), stronger effect = lower value 0.791 | locus YJR043C, strain POL32, stronger effect = lower value 0.849 | locus YKL190W, strain CNB1, stronger effect = lower value 0.882 | locus YKR001C, strain vps1, stronger effect = lower value 0.861 | locus YLR027C, strain aat2, stronger effect = lower value 0.921 | locus YLR039C, strain RIC1, stronger effect = lower value 0.479 | locus YLR102C, strain apc9, stronger effect = lower value 1.08 [resistant] | locus YLR262C, strain YPT6 (second series), stronger effect = lower value 0.488 | locus YLR262C, strain YPT6, stronger effect = lower value 0.321 | locus YLR320W, strain mms22, stronger effect = lower value 0.706 | locus YLR330W, strain CHS5, stronger effect = lower value 0.849 | locus YLR342W, strain FKS1 (second series), stronger effect = lower value 0.566 | locus YLR342W, strain FKS1, stronger effect = lower value 0.688 | locus YLR418C, strain cdc73, stronger effect = lower value 0.74 | locus YMR058W, strain fet3, stronger effect = lower value 0.871 | locus YMR205C, strain PFK2, stronger effect = lower value 0.854 | locus YMR307W, strain GAS1, stronger effect = lower value 0.456 | locus YNL067W, strain RPL9B, stronger effect = lower value 0.756 | locus YNL071W, strain lat1, stronger effect = lower value 0.809 | locus YNL307C, strain MCK1, stronger effect = lower value 0.795 | locus YNR052C, strain pop2, stronger effect = lower value 0.838 | locus YOR001W, strain rrp6, stronger effect = lower value 0.851 | locus YOR069W, strain VPS5, stronger effect = lower value 0.876 | locus YOR083W, strain WHI5, stronger effect = lower value 0.844 | locus YOR106W, strain vam3, stronger effect = lower value 0.77 | locus YOR136W, strain idh2, stronger effect = lower value 1.08 [resistant] | locus YOR184W, strain ser1, stronger effect = lower value 0.505 | locus YOR316C, strain cot1, stronger effect = lower value 1.1 [resistant] | locus YPL051W, strain arl3, stronger effect = lower value 0.793 | locus YPL078C, strain atp4, stronger effect = lower value 0.892 | locus YPR119W, strain clb2, stronger effect = lower value 1.11 [resistant] | locus YPR141C, strain kar3, stronger effect = lower value 1.09 [resistant]
inactive: locus YAL021C, strain ccr4, stronger effect = lower value 0.982 | locus YAL026C, strain drs2, stronger effect = lower value 0.946 | locus YAL030W, strain snc1, stronger effect = lower value 0.989 | locus YBL061C, strain skt5, stronger effect = lower value 1.03 | locus YBR021W, strain FUR4, stronger effect = lower value 0.932 | locus YBR023C, strain chs3, stronger effect = lower value 0.924 | locus YBR171W, strain sec66, stronger effect = lower value 1.01 | locus YBR229C, strain ROT2, stronger effect = lower value 1.04 | locus YBR231C, strain swc5, stronger effect = lower value 0.939 | locus YBR279W, strain paf1, stronger effect = lower value 1.01 | locus YCL011C, strain gbp2, stronger effect = lower value 0.974 | locus YCL029C, strain bik1, stronger effect = lower value 0.993 | locus YCL061C, strain MRC1, stronger effect = lower value 0.931 | locus YCL069W, strain vba3, stronger effect = lower value 1 | locus YCR088W, strain abp1, stronger effect = lower value 0.993 | locus YDL005C, strain med2, stronger effect = lower value 1.01 | locus YDL040C, strain nat1, stronger effect = lower value 1.03 | locus YDL185W, strain tfp1, stronger effect = lower value 1.04 | locus YDR001C, strain nth1, stronger effect = lower value 1.02 | locus YDR069C, strain doa4, stronger effect = lower value 0.947 | locus YDR101C, strain arx1, stronger effect = lower value 0.977 | locus YDR159W, strain sac3, stronger effect = lower value 0.925 | locus YDR195W, strain ref2 1.07 | locus YDR297W, strain sur2, stronger effect = lower value 1 | locus YDR318W, strain mcm21, stronger effect = lower value 0.951 | locus YDR334W, strain swr1, stronger effect = lower value 0.989 | locus YDR335W, strain msn5, stronger effect = lower value 0.926 | locus YDR388W, stronger effect = lower value 1.01 | locus YEL003W, strain gim4, stronger effect = lower value 0.94 | locus YEL037C, strain rad23, stronger effect = lower value 0.994 | locus YEL061C, strain CIN8 (second series), stronger effect = lower value 1.01 | locus YER016W, strain bim1, stronger effect = lower value 1 | locus YER110C, stronger effect = lower value 1.07 | locus YER111C, strain swi4, stronger effect = lower value 1.01 | locus YER155C, strain BEM2 (second series), stronger effect = lower value 1.04 | locus YER167W, strain BCK2, stronger effect = lower value 0.906 | locus YFR010W, strain ubp6, stronger effect = lower value 0.982 | locus YGL078C, strain dbp3, stronger effect = lower value 0.926 | locus YGL167C, strain pmr1, stronger effect = lower value 0.988 | locus YGL227W, strain vid30, stronger effect = lower value 1 | locus YGL240W, strain doc1, stronger effect = lower value 0.89 | locus YGL253W, strain hxk2, stronger effect = lower value 0.989 | locus YGR252W, strain gcn5, stronger effect = lower value 0.792 | locus YHR013C, strain ard1, stronger effect = lower value 1.01 | locus YHR027C, strain rpn1, stronger effect = lower value 0.94 | locus YHR079C, strain IRE1 (second series), stronger effect = lower value 1.06 | locus YHR079C, strain IRE1, stronger effect = lower value 0.955 | locus YHR200W, strain rpn10, stronger effect = lower value 1.02 | locus YIL073C, strain SPO22, stronger effect = lower value 0.937 | locus YIL125W, strain kgd1, stronger effect = lower value 1.04 | locus YIR030C, strain dcg1, stronger effect = lower value 1.04 | locus YJL092W, strain hpr5, stronger effect = lower value 0.966 | locus YJL115W, strain asf1, stronger effect = lower value 1.01 | locus YJL129C, strain trk1, stronger effect = lower value 0.914 | locus YJL134W, strain LCB3, stronger effect = lower value 1.04 | locus YJL154C, strain vps35, stronger effect = lower value 0.997 | locus YJL164C, strain tpk1, stronger effect = lower value 0.92 | locus YJL187C, strain SWE1, stronger effect = lower value 0.979 | locus YJR066W, strain TOR1, stronger effect = lower value 0.952 | locus YKL009W, strain mrt4, stronger effect = lower value 0.935 | locus YKL068W, stronger effect = lower value 1.05 | locus YKL085W, strain MDH1 (second series), stronger effect = lower value 1.03 | locus YKL085W, strain MDH1, stronger effect = lower value 1.03 | locus YKL160W, strain elf1, stronger effect = lower value 0.927 | locus YKR026C, strain gcn3, stronger effect = lower value 1.02 | locus YKR091W, strain srl3, stronger effect = lower value 1.03 | locus YLL001W, strain dnm1, stronger effect = lower value 0.933 | locus YLL026W, stronger effect = lower value 0.955 | locus YLL041C, strain sdh2, stronger effect = lower value 1.02 | locus YLR058C, strain SHM2, stronger effect = lower value 0.893 | locus YLR113W, strain HOG1, stronger effect = lower value 0.963 | locus YLR221C, strain rsa3, stronger effect = lower value 0.938 | locus YLR258W, strain gsy2, stronger effect = lower value 0.967 | locus YLR268W, strain sec22, stronger effect = lower value 0.886 | locus YLR357W, strain rsc2, stronger effect = lower value 1.07 | locus YLR370C, strain arc18, stronger effect = lower value 0.991 | locus YLR371W, strain rom2, stronger effect = lower value 1.09 | locus YLR384C, strain iki3, stronger effect = lower value 1.07 | locus YML016C, strain PPZ1, stronger effect = lower value 1.01 | locus YML032C, strain rad52, stronger effect = lower value 0.914 | locus YML120C, strain ndi1, stronger effect = lower value 0.93 | locus YML124C, strain tub3, stronger effect = lower value 1.05 | locus YMR078C, strain ctf18, stronger effect = lower value 1.06 | locus YMR125W, strain sto1, stronger effect = lower value 1.08 | locus YMR129W, stronger effect = lower value 1.03 | locus YMR223W, strain ubp8, stronger effect = lower value 0.934 | locus YMR231W, strain pep5, stronger effect = lower value 0.95 | locus YNL128W, strain TEP1, stronger effect = lower value 0.866 | locus YNL183C, strain NPR1, stronger effect = lower value 0.935 | locus YNL209W, strain ssb2, stronger effect = lower value 0.993 | locus YNL233W, strain BNI4, stronger effect = lower value 0.926 | locus YNL248C, strain rpa49, stronger effect = lower value 0.938 | locus YNL250W, strain rad50, stronger effect = lower value 1.02 | locus YNL271C, strain bni1, stronger effect = lower value 1.02 | locus YNL298W, strain CLA4, stronger effect = lower value 0.978 | locus YNL322C, strain KRE1 (second series), stronger effect = lower value 1.01 | locus YNR049C, strain mso1, stronger effect = lower value 0.987 | locus YOL012C, strain htz1 1.89 | locus YOL147C, strain pex11, stronger effect = lower value 1.02 | locus YOR061W, strain CKA2, stronger effect = lower value 0.964 | locus YOR070C, strain gyp1, stronger effect = lower value 0.953 | locus YOR080W, strain dia2, stronger effect = lower value 0.973 | locus YOR144C, strain elg1, stronger effect = lower value 1.02 | locus YOR231W, strain MKK1, stronger effect = lower value 0.97 | locus YOR265W, strain rbl2, stronger effect = lower value 0.994 | locus YOR270C, strain vph1, stronger effect = lower value 0.807 | locus YOR290C, strain snf2, stronger effect = lower value 0.937 | locus YPL106C, strain sse1, stronger effect = lower value 1.12 | locus YPL240C, strain hsp82, stronger effect = lower value 1.03 | locus YPL241C, strain CIN2, stronger effect = lower value 0.997 | locus YPL256C, strain CLN2, stronger effect = lower value 1.05 | locus YPR163C, strain tif3, stronger effect = lower value 0.968 | locus YPR167C, strain met16, stronger effect = lower value 0.991 | strain wtn01, stronger effect = lower value 0.961
